Measured values reported in PubChem BioAssay (NCATS).
Inconclusive results are not listed. A call without a number means that no potency is given here. Calls of active or inactive are those of the source. Unless noted, the call rests on the fitted dose curve; in most records, active means well fitted curve in the direction sought with a large enough effect; inconclusive means small, poorly fitted or top-dose-only effect, or another doubt; inactive means no such curve, though single readings can be large; an effect the other way counts as inactive or inconclusive.

System: not listed separately
Test: qHTS Assay for Identification of Small Molecule Inducers of Hypoxia Response (AID 2120; active means well fitted curve in the direction sought with a large enough effect in the signal ratio, with a control signal flat, not every such curve was filed as active; the % refers to the signal ratio)
Conditions: hypoxia response reporter cells, beta-lactamase ratio readout; series mostly up to 104 µM
Procedure, shortened: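 HRE-beta-lactamase reporter in CellSensor HRE-bla ME-180 cells, 2500 cells/well in Opti-MEM with 0.5% dialyzed FBS; compounds tested as titration series, 17 h at 37 degrees C. CCF4 substrate 2.5 h at room temperature; AC50 from 460/530 nm ratio.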

Compound	outcome
C=C(C)[C@H]1CC=C(C)C(=O)C1	inactive
C=CC(C)(O)CCC=C(C)C (stereo unspecified)	inactive
COS(C)(=O)=O	inactive

Biological target: ATP-dependent 6-phosphofructokinase (Trypanosoma brucei brucei) (UniProt O15648)
Sequence (O15648 whole entry, looked up): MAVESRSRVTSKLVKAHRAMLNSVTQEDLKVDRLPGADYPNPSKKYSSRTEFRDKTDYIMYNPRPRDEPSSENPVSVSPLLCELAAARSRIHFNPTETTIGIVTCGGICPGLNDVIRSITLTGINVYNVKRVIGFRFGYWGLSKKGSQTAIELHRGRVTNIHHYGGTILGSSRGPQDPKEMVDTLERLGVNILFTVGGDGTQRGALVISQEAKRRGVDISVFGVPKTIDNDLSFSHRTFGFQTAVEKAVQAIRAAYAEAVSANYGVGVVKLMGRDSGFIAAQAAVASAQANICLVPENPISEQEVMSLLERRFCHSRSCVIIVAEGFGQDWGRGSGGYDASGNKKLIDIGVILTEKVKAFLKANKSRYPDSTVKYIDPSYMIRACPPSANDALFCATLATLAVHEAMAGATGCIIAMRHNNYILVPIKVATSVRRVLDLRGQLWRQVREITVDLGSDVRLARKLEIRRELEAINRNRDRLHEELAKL
Test: qHTS Assay to Find Inhibitors of T. brucei phosphofructokinase: hit validation (AID 492961);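 further: luminescence reports ADP formed as PFK phosphorylates fructose-6-phosphate with ATP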
Conditions: T. brucei PFK, ADP-Glo luminescence; series mostly up to 24.3 µM
Procedure, shortened: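 Compounds titrated; %activity normalized to 0x and 1x enzyme controls, curve-fitted. Readout: ADP-Glo luminescence after 45 min room-temperature reaction of 1.25 nM PFK, 0.1 mM ATP, 0.5 mM F6P, pH 8.0.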

Compound	outcome
C[N+](C)(C)CC(O)CC(=O)O (stereo unspecified)	inactive
CN(C)CC/C=C1\c2ccccc2CSc2ccccc21	inactive
CC(C)N1CCN(c2ccc(OC[C@@H]3CO[C@@](Cn4cncn4)(c4ccc(Cl)cc4Cl)O3)cc2)CC1	inactive
C[C@@H]1CCC[C@H](C)N1NC(=O)c1ccc(Cl)c(S(N)(=O)=O)c1	inactive

Biological target: Ubiquitin carboxyl-terminal hydrolase 1 (Homo sapiens) (UniProt O94782)
Sequence (O94782 whole entry, looked up): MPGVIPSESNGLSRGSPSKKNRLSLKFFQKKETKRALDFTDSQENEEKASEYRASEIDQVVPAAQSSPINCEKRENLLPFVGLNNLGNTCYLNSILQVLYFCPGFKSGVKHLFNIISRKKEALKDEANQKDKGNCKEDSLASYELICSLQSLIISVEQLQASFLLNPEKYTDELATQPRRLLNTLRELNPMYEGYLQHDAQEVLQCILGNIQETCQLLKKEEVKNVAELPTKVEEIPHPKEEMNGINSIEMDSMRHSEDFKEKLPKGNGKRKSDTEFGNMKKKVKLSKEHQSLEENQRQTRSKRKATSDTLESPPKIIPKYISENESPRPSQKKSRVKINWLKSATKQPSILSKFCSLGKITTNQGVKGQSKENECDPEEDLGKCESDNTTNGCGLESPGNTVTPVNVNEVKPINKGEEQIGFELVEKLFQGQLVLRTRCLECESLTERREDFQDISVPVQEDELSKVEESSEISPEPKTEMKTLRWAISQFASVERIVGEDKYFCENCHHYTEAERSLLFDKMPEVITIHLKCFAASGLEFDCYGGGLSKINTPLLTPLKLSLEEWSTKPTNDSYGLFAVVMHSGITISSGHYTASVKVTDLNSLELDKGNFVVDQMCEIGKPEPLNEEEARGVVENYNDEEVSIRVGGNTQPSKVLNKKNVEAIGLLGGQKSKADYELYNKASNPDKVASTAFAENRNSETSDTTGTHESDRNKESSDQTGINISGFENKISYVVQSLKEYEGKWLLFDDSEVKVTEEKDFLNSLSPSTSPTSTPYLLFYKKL
Test: Inhibitors of USP1/UAF1: Pilot qHTS (AID 504865); further: nearly all actives have a fitted effect of over 35% in size; further: potency means the concentration at half of the fitted maximal effect
Conditions: purified USP1/UAF1, Ub-rhodamine cleavage fluorescence; series mostly up to 54.9 µM
Procedure, shortened: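 Kinetic fluorescence assay: 1nM USP1/UAF1, 15 min compound preincubation, then 150nM Ub-Rho; 480/540 nm.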

Compound	Potency
COCCn1c(=O)c(C)nc2cnc(Nc3ccccc3)nc21	inactive
C=C(C)[C@H]1CC=C(C)C(=O)C1	inactive
COc1cccc(Cn2c(=O)cnc3cnc(N4CCN(C)CC4)nc32)c1	inactive
N#Cc1cccc(-c2ccc3ncnc(NCc4ccccc4)c3c2)c1	15.8 µM (active)
COc1ncc2nc(-c3cccs3)c(=O)n(C)c2n1	inactive
Oc1ccc2c(c1)OCC1(O)Cc3cc(O)c(O)cc3C21 (stereo unspecified)	79.4 µM (active)
C[N+](C)(C)CC(O)CC(=O)O (stereo unspecified)	inactive
COc1ccccc1-c1ccc2ncnc(Nc3ccccc3)c2c1	inactive
C=CC(C)(O)CCC=C(C)C (stereo unspecified)	inactive
CN(C)CC/C=C1\c2ccccc2CSc2ccccc21	inactive
COC(=O)C1=CO[C@@H](C)[C@H]2CN3CCc4c([nH]c5ccccc45)[C@@H]3C[C@H]12	inactive
N#Cc1ccccc1-c1ccc2ncnc(NCc3cccs3)c2c1	inactive
C=C[C@](C)(O)CCC=C(C)C	inactive
COc1ccccc1CNc1ncnc2ccc(-c3cccc(C#N)c3)cc12	inactive
